High-throughput results deposited in PubChem by National Center for Advancing Translational Sciences (NCATS).
Only a selection was taken, and hits are over-represented in it overall.
Pf Dd2 inh – inhibitors of Plasmodium falciparum Dd2 growth | 4.3% of 120,000 active | AID 1347417 | P. falciparum Dd2 growth, SYBR Green, 72 h | Potency, µM (titrated, usually from 28.9 µM), for inactives: top-dose activity, negative = inhibition, actives largely listed as inhibitors; active = well fitted inhibition curve with a large enough effect;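 note: plate controls were DMSO vehicle for no effect and reference drug for full effect; nearly all actives have a fitted effect of over 65% in size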
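Infected erythrocytes (Dd2, 0.3% parasitemia, 2.5% hematocrit final) are added to compound in RPMI-1640/Albumax II medium, grown 72 h at 37C in low oxygen, then lysed with saponin/Triton-X containing SYBR Green and read by fluorescence.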
An asterisk follows results filed as active; [ ] = remark or other dose. Potency is the fitted concentration of half-maximal effect.

`Cc1ccc(NCc2cccn2-c2nnc(N3CCC(C(=O)NCc4ccccc4C)CC3)s2)cc1` gave Pf Dd2 inh inactive.
For O=C(NC1CC1)c1ccccc1OC1CN(C2CCC2)C1 the results were Pf Dd2 inh 2.8µM*.
COc1ccc(C(=O)N2[C@@H]3CC[C@H]2CC(NC(=O)c2cnc(C)cn2)C3)c(OC)c1 (some centres not stated) was read as Pf Dd2 inh 13%.
For O=S(=O)(Nc1nc2n(n1)C(c1ccccc1)C=C(c1ccc(Cl)cc1)N2)c1ccccc1 (configuration not stated) the results were Pf Dd2 inh 27%.
For Cc1ccc(-n2c(C3CCN(C(=O)COc4ccc(F)cc4)CC3)n[nH]c2=O)cc1 the results were Pf Dd2 inh -15%.
Screening CN(C)C[C@@H]1CN(Cc2ccccc2)C[C@H]1NC(=O)C1CC=CC1 returned Pf Dd2 inh -6%.
COC(=O)c1ccc(Cn2cnc3nc4c(cc3c2=O)CCCC4)cc1 was read as Pf Dd2 inh 56%.
For NCC1CCCN(Cc2ccc(-c3nc(-c4cccnc4)cc(=O)[nH]3)cc2)C1 (configuration not stated) the results were Pf Dd2 inh -17%.
`O=C(NCCc1ccccc1)c1ccc(CSc2nc3ccncc3n2Cc2ccc(F)cc2)cc1` gave Pf Dd2 inh 7.1µM*.
Screening CC(=O)c1cccc(NC(=O)c2sc3nc4c(cc3c2N)CCCC4)c1 returned Pf Dd2 inh 25%.
For O=C(NCC1CCCCC1)c1ccc(CN2C(=O)NC3(CCS(=O)(=O)CC3)C2=O)cc1 the results were Pf Dd2 inh inactive.
For COc1ccc(-c2nnc([C@H]3CCN(C(=O)c4ccc(OC)c(OC)c4)C3)o2)cc1 the results were Pf Dd2 inh inactive.
`CCN1c2cc(C(=O)Nc3cc(C)ccc3OC)ccc2C(=O)N2CCCCCC21` (configuration not stated) gave Pf Dd2 inh 6.3µM*.
COc1ccc(C2Cn3nnc(-c4nc(-c5ccccc5OC)no4)c3CO2)cc1 (configuration not stated) was read as Pf Dd2 inh -1%.
O=C(NCc1ccccc1F)c1noc(-c2ccc(F)cc2)n1 was read as Pf Dd2 inh 45%.
`COc1ccc(CN2CCC3(CC2)CNC(=O)c2ccccc2O3)cc1` gave Pf Dd2 inh 1%.
`CN1CC2(CCN(S(=O)(=O)c3cccnc3)CC2)CC1C(=O)N1CCOCC1` (configuration not stated) gave Pf Dd2 inh 0%.
Screening Cc1nn(-c2cccc(Br)c2)c(C)c1[C@@H]1C=C[C@@H](NC(=O)CC(C)(C)CC(=O)O)C1 returned Pf Dd2 inh 8.9µM*.
Screening Cc1cccc(CN2CCc3c(n(Cc4cccnc4)n(CCc4ccccc4)c3=O)C2)n1 returned Pf Dd2 inh -21%.
`COc1ccc(C(=O)N2CCOC3(CCN([S+](C)(=O)[O-])CC3)C2)cc1` gave Pf Dd2 inh 14%.
`Cc1nc(N2CCCCC2)n(CC(=O)Nc2cccc(Br)c2)c(=O)c1C` gave Pf Dd2 inh inactive.
`CCN1Cc2nc(OC)c(CNC(=O)[C@H](O)C3CCCCC3)cc2C1=O` gave Pf Dd2 inh -20%.
For CC1(NC(=O)C2CC2)CN(Cc2nc(-c3cccc(F)c3)cs2)C1 the results were Pf Dd2 inh -22%[44.1 µM].
C#CCNC(=O)C1CN(Cc2ccccc2)C(=O)N1 (configuration not stated) was read as Pf Dd2 inh -13%[44.1 µM].
COc1ccc(Cn2c(C3CCN(C(=O)c4cccc(OC)c4)CC3)n[nH]c2=O)cc1 was read as Pf Dd2 inh -10%.
O=C(NCC1Cn2cccc2CN1Cc1ccccc1)c1ccncc1 (configuration not stated) was read as Pf Dd2 inh -28%.
`CNC(=O)[C@@H]1C[C@@H](Nc2ncnc(Oc3cccnc3C)c2C)CN1C` gave Pf Dd2 inh 4%.
For COc1ccc(-n2nc(C(=O)Nc3ccc(Br)cc3C)c3c4ccccc4n(C)c3c2=O)cc1 the results were Pf Dd2 inh 44%.
`COc1cccc(NC(=O)c2cccn(Cc3ccccc3C)c2=O)c1` gave Pf Dd2 inh inactive.
Screening CCN(CC)c1ccc(C(=O)N2CCC(c3ccncc3)CC2)cc1 returned Pf Dd2 inh 57%[5.79 µM].
For O=C(O)Cn1nc(-c2ccncc2)nc1C1CCOC1 (configuration not stated) the results were Pf Dd2 inh -4%.
`CCC(O)c1cc2n(n1)CCN(C(=O)CCc1cn3ccccc3n1)C2` (configuration not stated) gave Pf Dd2 inh -5%.
Screening O=C(c1ccccc1C(F)(F)F)N1CCC2(CC1)CC(O)CCO2 (configuration not stated) returned Pf Dd2 inh 9%.
Cc1ccc(-c2ncc(C(=O)N(C)Cc3nc(CC(C)C)no3)c(=O)[nH]2)cc1 was read as Pf Dd2 inh -1%.
Screening CC(C)c1ccc(CNC(=O)C2CCN(c3cc(C(F)(F)F)ncn3)CC2)cc1 returned Pf Dd2 inh 76%.
`O=C(NC1CCS(=O)(=O)C1)C1CCCCC(=O)N1Cc1ccccc1` (configuration not stated) gave Pf Dd2 inh 20%.
For O=c1[nH]c(C2CCCN(S(=O)(=O)c3ccccc3Cl)C2)nc2c1nnn2Cc1ccc(OC(F)(F)F)cc1 (configuration not stated) the results were Pf Dd2 inh inactive.
Screening Cc1cccc2[nH]c(C3CCN(C(=O)C4CC5(CCNCC5)CN4)CC3)nc12 (configuration not stated) returned Pf Dd2 inh -16%.
For O=C(NC1CCCC1)c1ccc(CSc2nc3cccnc3n2Cc2ccccc2)cc1 the results were Pf Dd2 inh 13%.
For CCn1cc(CN2CCCCCCNC(=O)[C@@H]3CCC[C@@H]32)cn1 the results were Pf Dd2 inh inactive.
Screening COc1ccccc1NC(=O)CSc1nnc(-c2cccc(Cl)c2)o1 returned Pf Dd2 inh 10%.
For Cc1cc(Cl)ccc1-n1nc(C)c([C@@H]2C=C[C@@H](NC(=O)c3ccc(N(C)C)cc3)C2)c1C the results were Pf Dd2 inh 10µM*.
Cc1noc(/C=C/c2cccs2)c1S(=O)(=O)N1CCC(C(=O)NCc2ccc(Cl)cc2)CC1 was read as Pf Dd2 inh inactive.
For COc1ccc(OC)c(S(=O)(=O)N2Cc3ccccc3CC2C(=O)Nc2ccc(Cl)cc2)c1 (configuration not stated) the results were Pf Dd2 inh inactive.
COCCN1Cc2ccc(Nc3ccc(OC)cc3)nc2C(C)(C(=O)NCC2CC2)C1 (configuration not stated) was read as Pf Dd2 inh inactive.
Screening COc1ccc(-c2c(C)c3ccc(O)c(CN4CCCC(C)C4)c3oc2=O)cc1OC (configuration not stated) returned Pf Dd2 inh 11µM*.
`O=C1Cc2c(-c3ccccc3)n[nH]c2CN1CCOc1ccccc1` gave Pf Dd2 inh -21%[44.1 µM].
O=C(NC1CC1)[C@@H]1CN(Cc2ccc(Cl)cc2F)C[C@H]1CO was read as Pf Dd2 inh 7.9µM*.
COc1cccc(N2CCN(C(=O)c3nn(C)c4c3CSc3ccc(C)cc3-4)CC2)c1 was read as Pf Dd2 inh 20%.
`O=[S+]([O-])(Nc1cccnc1)c1ccc2c(c1)OCCN(Cc1ccsc1)C2` gave Pf Dd2 inh -22%[44.1 µM].
For O=C(Cc1ccccc1F)NCCc1noc(C2CC2)n1 the results were Pf Dd2 inh inactive.
